# Data: PubChem BioAssay (NCI)
# The panel holds about 83,000 compounds, 20% with a hit somewhere; the sample as a whole holds those more often.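 Cell lines were cultured in 96-well plates, exposed to a single compound concentration, and assessed for percent growth 48 hours later.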 A number with no mark means an inactive call. Calls of active or inactive are those of the source. Rule for the calls: active = growth percent below 10; inactive = the rest.
# Experiments:
# Test in all cases: NCI-60 one-dose screen, 48 h (100 = growth as untreated, 0 = no growth, -100 = all killed)
# Settings in all cases: 10 µM unless noted
# DU-145 prostate = test system: DU-145 prostate
# K-562 leukemia = test system: K-562 leukemia
# MALME-3M melanoma = test system: MALME-3M melanoma
# MDA-MB-231 breast = test system: MDA-MB-231 breast
# RXF 393 renal = test system: RXF 393 renal
# SF-268 CNS = test system: SF-268 CNS
# SF-295 CNS = test system: SF-295 CNS
# SF-539 CNS = test system: SF-539 CNS
# UACC-257 melanoma = test system: UACC-257 melanoma
# M14 melanoma = test system: M14 melanoma
# HCT-15 colon = test system: HCT-15 colon
# HT29 colon = test system: HT29 colon
# SNB-75 CNS = test system: SNB-75 CNS
# SNB-19 CNS = test system: SNB-19 CNS
# PC-3 prostate = test system: PC-3 prostate
# SK-MEL-5 melanoma = test system: SK-MEL-5 melanoma
# UACC-62 melanoma = test system: UACC-62 melanoma
# LOX IMVI melanoma = test system: LOX IMVI melanoma
# SK-MEL-28 melanoma = test system: SK-MEL-28 melanoma
SMILES,growth (DU-145 prostate) [%],growth (K-562 leukemia),growth (MALME-3M melanoma),growth (MDA-MB-231 breast),growth (RXF 393 renal),growth (SF-268 CNS) [%],growth (SF-295 CNS),growth (SF-539 CNS),growth (UACC-257 melanoma),growth (M14 melanoma),growth (HCT-15 colon),growth (HT29 colon),growth (SNB-75 CNS),growth (SNB-19 CNS) [%],growth (PC-3 prostate) [%],growth (SK-MEL-5 melanoma) [%],growth (UACC-62 melanoma),growth (LOX IMVI melanoma),growth (SK-MEL-28 melanoma)
Cc1ccc(NS(=O)(=O)c2ccc(-c3cnc(C4CC4)o3)cc2)cc1,49.7,14.6%,47.9%,44.7%,26.5%,50.1,19.9%,26.7%,55.1%,9.71% (active),17.5%,12%,18.8%,37.6,49.7,15,27.3%,39.2%,53.9%
ONc1nc(NO)c2[nH]cnc2n1,74.6,23%,90.8%,77.4%,86.1%,58.8,91%,103%,105%,76.7%,89.9%,109%,88.6%,112,69.2,102,–,26%,91%
Cc1nc2cc(Nc3nc(Nc4ccc(F)cc4)nc(N4CCN(C)CC4)n3)ccc2n1Cc1ccccc1,16.7,0.387% (active),-83.4% (active),-73.3% (active),-82.7% (active),14.6,-62.5% (active),-95.9% (active),-83.7% (active),-73% (active),-34.3% (active),-51.9% (active),-20.4% (active),44.2,19.7,80.9,-65.4% (active),-73.6% (active),-67.4% (active)
CCCC1=NNC(=O)C1,125,100%,101%,122%,113%,108,97.5%,89.8%,90.9%,104%,103%,103%,93.8%,103,91.1,104,114%,108%,104%
O/N=C/c1cccs1,116,87.2%,105%,112%,107%,111,95%,96.9%,98.5%,105%,98.4%,107%,94.3%,107,101,103,119%,107%,112%
COc1cc(-c2ccc3cc(OC)c(OC)c(OC)c3c2)cc(OC)c1OC,95.9,24.9%,68.1%,65.4%,71.4%,77.4,43.8%,79.3%,75.3%,51.4%,42.8%,32.6%,49.1%,85.4,49.5,–,68.1%,62.8%,61%
COc1ccc(C2=NOC(CC(=O)N(CCO)CCO)C2)cc1OC1CCCC1 (stereo not drawn),105,121%,111%,103%,102%,97,97.1%,104%,102%,92.2%,98.6%,110%,86.5%,97,95.5,94.1,100%,103%,119%
COc1nc2c(cc1S(=O)(=O)c1ccccc1)CCc1c-2cnn1-c1ccccc1Cl,90.8,54.3%,97.4%,70.2%,52.6%,74.1,63%,60.5%,72.6%,68.9%,51.5%,36.9%,50.9%,64.5,–,68,60%,78%,–
CN1CCc2cccc3c2C1Cc1ccc(O)c(O)c1-3 (stereo not drawn),96.3,64.3%,83.1%,65.7%,91.1%,87.6,97.8%,84.2%,103%,76.1%,70.7%,76.2%,83.6%,111,–,97.5,105%,67.8%,115%
CCCCCCCCCCCCSC1=CC(=O)C=CC1=O,111,75%,102%,97.2%,78%,44.6,51.8%,27.7%,73.2%,89.5%,74.6%,94.7%,44.9%,40.4,16.8,97.5,96.4%,28.1%,110%
Cc1cc(Cl)c2c(Cl)ccc(Cl)c2n1,112,97.6%,105%,119%,118%,99.1,96.9%,97.5%,102%,101%,95.4%,102%,95.5%,107,96.3,102,105%,103%,113%
O=C(Nc1ccc(Cl)c(Cl)c1)NC(CO)(CO)CO,112,92.8%,87.7%,109%,100%,97.8,94.4%,103%,97.5%,97.4%,94.9%,100%,79.3%,101,–,99.3,113%,95.2%,107%
COc1nc2c(cc1S(=O)(=O)c1ccccc1)CCc1c-2cnn1-c1cccc(Cl)c1,97,61.4%,78.7%,89.7%,76.7%,87.2,80.2%,81.7%,78.7%,83.4%,71%,54.9%,85.5%,98.2,64.4,–,71.2%,93.9%,–
COc1cc(C(F)(F)F)ccc1-c1cc(-c2ccc(F)cc2)n[nH]1,95.7,97.5%,90.8%,80.2%,92.4%,101,97.6%,91.2%,82.5%,93.1%,73.3%,92.5%,74.4%,77.9,76,–,83.9%,96.9%,102%
COc1ccc(/C=N/NC(=O)c2cnn3c2NC(c2ccccc2)C3)cc1OC1CCCC1 (stereo not drawn),98.3,70.4%,123%,66.6%,104%,93.4,90.7%,87.2%,98.7%,93.5%,70%,90.6%,84.3%,87.7,79.1,–,83%,85.2%,108%
Cc1nc2cc(Nc3nc(Nc4ccc(F)cc4)nc(-c4cccs4)n3)ccc2n1Cc1ccccc1,75.2,43.1%,77.6%,69.1%,25.9%,63.7,51.9%,59.9%,57.5%,53.1%,30.3%,20.5%,52.2%,66.7,–,76.5,61.5%,64.8%,74.3%
